D1 antag = antagonists of human D1 dopamine receptor; P21728; HEK293 TREx D1 cells, calcium flux, dopamine EC80; stronger effect = lower value; activity change, negative = inhibition, % at 10 µM; actives 3.2% (n = 360,000); AID 504652; in the data active = activity change below about -30%; note: % is set by controls: 0 for no effect and ±100 for the full control effect
Target sequence (P21728 whole entry, looked up): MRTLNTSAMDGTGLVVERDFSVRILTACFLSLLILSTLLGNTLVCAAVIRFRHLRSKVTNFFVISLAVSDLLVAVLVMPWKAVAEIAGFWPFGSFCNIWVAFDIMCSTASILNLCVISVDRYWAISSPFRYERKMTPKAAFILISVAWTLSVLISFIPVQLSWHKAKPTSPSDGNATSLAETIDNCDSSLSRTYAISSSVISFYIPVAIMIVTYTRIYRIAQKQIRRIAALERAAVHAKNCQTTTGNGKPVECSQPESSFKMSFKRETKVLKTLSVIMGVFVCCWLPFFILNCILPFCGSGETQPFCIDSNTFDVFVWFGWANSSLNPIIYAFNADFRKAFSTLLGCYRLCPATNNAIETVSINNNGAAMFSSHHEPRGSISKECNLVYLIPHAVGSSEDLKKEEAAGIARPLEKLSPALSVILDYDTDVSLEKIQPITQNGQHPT
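Antagonism measured as reduced calcium response to an EC80 dopamine addition following 180 s compound pre-read; cells were inducible HEK293 Trex D1 plated overnight at 30 C, read kinetically at 1 cycle/sec.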
D1 agonist = agonists of human D1 dopamine receptor. AID 504660. activation, % at 2 µM. HEK293 T-REx D1 cells, calcium flux, agonist mode. actives 1% (n = 360,000); in the data active = activation above about 30%; note: 0% is about no effect
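Agonism was scored from calcium flux recorded over 180 s (1 read/s) after pintool compound addition, following a 10-cycle baseline. Cells were inducible force-coupled HEK293 TREx D1, plated overnight at 30 C and loaded with no-wash calcium dye.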
D1 PAM = enhances dopamine response at the human D1 receptor; P21728; potentiation, % at 10 µM; HEK293 TREx D1 cells, calcium flux, dopamine EC20 potentiation; actives 0.036% (n = 360,000); in the data active = potentiation above about 30%; note: 0% is about no effect
DRD3 antagonist = D3 dopamine receptor (human) antagonism; actives 2.5% (n = 360,000); max response, negative = inhibition, %; AID 652054; D3R cells, DiscoveRx beta-arrestin luminescence, antagonist mode; stronger effect = lower value; P35462; in the data active = max response below about -50%; inconclusive = no clear call, values can overlap the other calls; note: % is set by controls: 0 for no effect and ±100 for the full control effect
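Cells expressing the human receptor were seeded at 1500 cells/well, incubated overnight at 37 degrees C in 5% CO2, then exposed to library compounds with dopamine controls for 90 minutes at 37 degrees C before luminescent detection.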
DRD3 agonist = D3 dopamine receptor (human) agonism. P35462. D3R DiscoveRx beta-arrestin cells, luminescence, 90 min. max activation, %. actives 0.58% (n = 410,000). AID 652048; in the data active = max activation above about 30%; note: 0% is about no effect
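Cells at 1500/well, incubated overnight, then treated with pinned compounds (dopamine as control) for 90 min at 37 degrees C. DiscoveRx reagent added for 30 - 60 minutes at room temperature; luminescence read.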
An asterisk follows results filed as active; ? = inconclusive; / = no result shown. Only some compounds are listed: those with a hit (about 6% of all), similar ones and a draw of the others.

SMILES | D1 antag | D1 agonist | D1 PAM | DRD3 antagonist | DRD3 agonist
COc1ccc(C2NC(=O)C(C#N)=C(S)N2c2ccc(C)cc2)cc1OC (stereo not drawn) | -4 | 2 | 19 | 1 | -4
CC1(C)CC(=NO)CC(C)(C)N1 | -32* | 3 | 1 | -26 | 5
CCCC(CCC)C(=O)Nc1cccc(-c2cn3c(n2)SCC3)c1 | -5 | 0 | -3 | 0 | -1
CN1C(=S)N(c2cccnc2)C(=O)/C1=C\c1ccc(N(C)C)cc1 | -13 | 91* | -3 | -24 | -11
CCOc1ccc(N/C(=N/c2nc(C)cc(C)n2)NC(=O)CC)cc1 | -17 | 1 | -1 | 13 | 7
COc1cc(C=O)ccc1O | / | / | / | / | 3
Cc1nnc(NC(=O)CSc2nnc(Cc3cccn3C)n2C)s1 | -37* | 2 | 11 | -16 | 0
COC(=O)c1[nH]c2cc(OC)ccc2c1NC(=O)CCN1CCN(c2cccc(C)c2C)CC1 | 1 | 0 | -6 | -80* | -3
O=c1cc(CSc2ccc(Cl)cc2)nc(-c2ccccc2)[nH]1 | -20 | -1 | 1 | -17 | -5
COc1ccccc1CNS(=O)(=O)c1ccc(-c2cc(C(F)(F)F)on2)s1 | -3 | 33* | -2 | / | -13
Cc1cc(C)c2c(=O)cc(C(=O)Nc3ccc(C)c(Cl)c3)oc2c1 | 8 | 1 | -1 | / | -27
Cc1ccccc1Nc1cc(C(=O)NC2CCC(C)CC2)c2ccccc2n1 (stereo not drawn) | -26 | -1 | -2 | / | -3
CC1CN(C)C(C)C/C1=N\Oc1ccc([N+](=O)[O-])cc1 (stereo not drawn) | -31* | 4 | -7 | -24 | -2
CCOc1ccc(CCNC(=O)CCN2N=C(c3ccc(OC)cc3)CCC2=O)cc1OCC | -18 | -1 | -7 | / | 7
Clc1cccc(Nc2ncnc3c2cnn3-c2ccccc2)c1 | -55* | 6 | -15 | 2 | 1
CC(NCc1ccc(OCc2ccc(Cl)cc2)cc1)C(O)c1ccccc1 (stereo not drawn) | -5 | 38* | -5 | 0 | -4
CCO/C=N/c1c(C#N)c(CC#N)nn1-c1ccccc1 | -33* | 3 | -6 | 29 | 20
CC(C(=O)N1CCOCC1)(c1ccccc1)c1ccccc1 | -34* | 0 | -9 | -19 | 1
COc1ccccc1N1CCN(CCS(=O)(=O)c2cc(Cl)ccc2Cl)CC1 | / | / | / | -93* | -10
COC(=O)c1sccc1NC(=O)Nc1ccc(C(C)=O)cc1 | -33* | -1 | 0 | -5 | 8
Cc1ccc(S(=O)(=O)N2CCOCC2)cc1NC(=O)COC(=O)Cn1c(C)csc1=O | -31* | 3 | -8 | 20 | 5
CN1CCC(=C2c3ccccc3Sc3ccccc32)CC1 | / | / | / | -108* | -97
COc1cc(OC)c(NC(=O)N2CCc3cc(OC)c(OC)cc3C2CC(=O)O)cc1Cl (stereo not drawn) | -5 | 0 | 4 | / | -3
Cn1cc(CC(=O)NCCN2CCOCC2)c2ccccc21 | -32* | 3 | -9 | 4 | 0
Cc1ccc(C2c3cccn3CCN2S(=O)(=O)c2ccc([N+](=O)[O-])cc2)cc1 (stereo not drawn) | / | -3 | -2 | / | 5
SMILES | D1 antag | D1 agonist | D1 PAM | DRD3 antagonist | DRD3 agonist
COc1ccc(CNc2nc(NCc3ccc(OC)cc3)c3[nH]cnc3n2)cc1 | 6 | 6 | 1 | 73 | 56*
CC(CN1CCCCC1)OC(=O)c1ccccc1F (stereo not drawn) | -17 | 1 | -10 | -15 | -15
CCCCOc1ccc(C(=O)NCCS(=O)(=O)N2CCN(c3ccccc3OC)CC2)cc1 | -65* | 3 | -2 | / | 20
CC(C)Oc1ccc(C(CCN)C2CCCCC2)cc1 (stereo not drawn) | 40 | 102* | 12 | ? | -9
Cc1cc(C)cc(NC(=S)N(CCN(C)C)Cc2cccs2)c1 | 8 | 3 | -3 | 6 | -15
Clc1ccc(Cn2c(/C=C/c3ccco3)nc3ccccc32)cc1 | -9 | 3 | -6 | -12 | 3
O=C(CC1CCOCC1)Nc1ccc(Cl)c(Cl)c1 | -3 | 8 | -2 | 0 | -6
Cc1onc(-c2ccccc2)c1C(=O)c1c[nH]c(C(=O)NCc2ccccn2)c1 | 1 | 4 | -6 | 6 | 7
COc1ccccc1CN(Cc1ccco1)S(=O)(=O)c1ccc(-n2cnnn2)c(OC)c1 | -33* | 9 | -10 | -10 | -5
O=C(Nc1c2c(nn1-c1ccc(Cl)cc1)CS(=O)(=O)C2)c1ccc(Br)cc1 | -32* | 12 | -2 | / | -3
COc1ccc(N2CCN(Cc3nc4c(c(=O)[nH]c(=O)n4C)n3CC(C)C)CC2)cc1 | 1 | 0 | 0 | / | -15
O=C(Nc1ccc2c(c1)OCCO2)C1CCN(S(=O)(=O)c2cccc3nsnc23)CC1 | / | / | / | 2 | 0
CCCCNC(=O)C1CCN(S(=O)(=O)c2ccc3c(ccn3CC)c2)CC1 | 2 | -1 | -2 | / | 5
C=CCn1c(CCNC(=O)c2ccco2)nc2ccccc21 | 6 | 1 | 3 | -74* | -27
CCc1ccc2oc(-c3cccc(N)c3)nc2c1 | 18 | 0 | 5 | -52* | -4
COCc1nnc(NS(=O)(=O)c2ccc([N+](=O)[O-])cc2)s1 | -7 | 1 | -2 | -58* | -3
C/C=C/c1ccc(OCCNCc2ccccc2)c(OC)c1 | -4 | 8 | -9 | -77* | -19
COc1ccc(C(=O)Oc2ccc3oc(=O)sc3c2)cc1 | / | 0 | -2 | -52* | 3
Cc1ccc(N=Cc2sc(O)c3ccccc23)c(C)c1 | -5 | 47* | -1 | 35 | 7
CCN(CC)CCNC(=O)c1nn(C)c2c1CS(=O)(=O)c1ccccc1-2 | 6 | -1 | -2 | / | -15
COc1ccc(-c2cnnn2-c2ccc(NC(=O)c3ccc(S(=O)(=O)N4CCCCC4)cc3)cc2)cc1OC | -34* | 6 | -8 | 27 | 26
CCCN(CCC)CCNC(=O)C1CCCN(S(=O)(=O)c2ccc3c(c2)oc(=O)n3C)C1 (stereo not drawn) | 0 | 1 | 1 | -18 | 46*
O=C(NCCCN1CCOCC1)c1ccco1 | -35* | 2 | -3 | 21 | 9
COc1cccc(C(=O)N(Cc2nc(-c3ccc(Cl)cc3)no2)C(C)C)c1OC | -10 | 1 | -1 | / | 4
